These results are taken from PubChem BioAssay AID778 (Sanford-Burnham Center for Chemical Genomics, 2007).

The term inhibition denotes the change of the read-out against control, counted positive when it falls.

Screen size: about 96,000 compounds; about 20,000 (21%) were called active.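 The calls were made as follows: active = CYP2C19 inhibition above a set limit at 5 µM in the primary screen (cut at about 50% in these data); inactive = the rest.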 Only a sample is shown.

The assay deals with Cytochrome P450 2C19 (Homo sapiens) (UniProt P33261). The assay is described as follows: blockers of cytochrome P450 2C19 activity – biochemical, luminescence, ADME assay, primary screen (AID 778).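 Also: plate controls were negative control wells for no effect and 2.5 mM tranylcypromine positive control for full effect.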 Particulars: CYP2C19 Supersomes, luciferin-H EGE luminescence, 30 min; at 5 µM; hits give high values.
Chain of Cytochrome P450 2C19 (Homo sapiens) (P33261 whole entry, looked up): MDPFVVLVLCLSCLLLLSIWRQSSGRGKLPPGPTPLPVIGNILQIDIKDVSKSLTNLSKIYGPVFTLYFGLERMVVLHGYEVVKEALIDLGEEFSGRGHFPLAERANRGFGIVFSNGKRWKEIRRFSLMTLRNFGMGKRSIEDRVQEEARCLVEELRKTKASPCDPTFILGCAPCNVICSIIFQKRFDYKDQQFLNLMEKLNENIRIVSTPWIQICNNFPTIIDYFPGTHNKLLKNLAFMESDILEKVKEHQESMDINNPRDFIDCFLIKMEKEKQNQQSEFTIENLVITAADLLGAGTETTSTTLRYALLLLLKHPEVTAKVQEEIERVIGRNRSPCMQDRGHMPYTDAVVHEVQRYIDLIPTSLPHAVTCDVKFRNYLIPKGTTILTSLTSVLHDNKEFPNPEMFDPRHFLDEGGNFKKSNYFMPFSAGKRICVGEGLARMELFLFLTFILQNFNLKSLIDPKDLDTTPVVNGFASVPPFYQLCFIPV
As to `Cc1cccc(NC(=O)CSC(N)=O)c1C`, the inhibition was 17.7% (inactive).
As for `CN1C(=O)c2ccccc2C(C(=O)NCCCN2CCCC2)C1c1c[nH]c2ccccc12` (centres undefined), the inhibition is -6.7% (inactive).
As for `CC1CCCN(c2ccc(C(=O)NCCc3ccccc3)cn2)C1` (centres undefined), the figure is 60.7% (active); as for `O=C(OCC#CCSc1nnc(-c2ccncc2)o1)c1sc2ccccc2c1Cl`, -11.8% (inactive); as for `CN1CCCN(S(=O)(=O)c2ccc3c(c2)OCCO3)CC1`, -1.5% (inactive).
Regarding `O=S(=O)(N1CCOCC1)N1CCN(c2ccccc2F)CC1`, the inhibition was 61.1% (active).
For the compound `Clc1ccc2c(c1)C1=C(C(c3ccncc3)O2)C(c2ccc(Br)cc2)n2ncnc2N1` (centres undefined), the inhibition was 86.1% (active).
As for `Cc1ccc(-c2nc(CS(=O)CC(=O)N3CCN(c4ncccn4)CC3)c(C)o2)cc1` (centres undefined), the figure is 24.1% (inactive).
As for `O=C(c1ccco1)N1CCN(c2cccc(Cl)c2)CC1`, the figure is 19.9% (inactive); as for `CC(=O)N1CCN(CCN=CC2=C(O)CC(C)(C)CC2=O)CC1`, -18.4% (inactive); as for `CCOc1cc(S(=O)(=O)NC2CC(C)(C)NC(C)(C)C2)ccc1F`, -5.3% (inactive).
The value for `CC(=O)c1c(N2CCOCC2)nc(=S)n(-c2cc(C)ccc2C)c1C` was -10.5% (inactive).
Take `CCCCNC(=O)CSc1nc2ccc(NC(=O)CSc3nnc(COc4ccccc4C)n3C)cc2s1`: the inhibition is 19.1% (inactive).
As for `Cc1ccc(NC(=O)COc2ccc(-n3ccnc3)cc2)cc1Cl`, the figure is 99.2% (active); as for `O=C(CCCOc1ccccc1)Nc1cccc(C(=O)O)c1`, 1.2% (inactive); as for `COc1ccc(/C=C(/NC(=O)c2ccc(C)cc2)c2nc3ccccc3[nH]2)cc1OC`, 35.6% (inactive).
For `Cc1cc(OC(=O)c2ccc(Cl)cc2)cc(=O)n1C`, the inhibition was -5.3% (inactive).
As for `CCOC(=O)C1CCCN(C(=O)c2ccc(CS(=O)(=O)c3ccc(Br)cc3)o2)C1` (centres undefined), the figure is 34.7% (inactive); as for `CCCCOc1ccc(C(=O)NCc2ccco2)cc1`, 20.2% (inactive); as for `c1ccc2c(CNn3cnnc3)cccc2c1`, 26.1% (inactive).
As for `Cc1c(C#N)c(NC(=O)c2ccccc2)n(Cc2ccccc2)c1C`, the inhibition was 22.6% (inactive).
The value for `O=C(Nc1ccccc1)OCc1cc(-c2ccc(Cl)cc2)on1` was 16.6% (inactive); that for `CCc1ccc(CNC(=O)C2CCCN(c3nc4ccccc4o3)C2)cc1` (centres undefined) was 65.8% (active); that for `O=c1c(F)cn(C2CCCO2)c(=O)n1Cc1ccccc1Cl` (centres undefined) was 36.8% (inactive).
The value for `Cc1cc(-c2ccccc2)nc(N2CCC(C(=O)NC34CC5CC(CC(C5)C3)C4)CC2)n1` was 8.2% (inactive).
The value for `COCC(C)N=CC1=C(O)CC(C)(C)CC1=O` (centres undefined) was 0.7% (inactive); that for `Cc1occc1C(=O)Nc1nnc(C2CCCCC2)s1` was -3.5% (inactive).
In the case of `CC(C)CCNC(=O)CN(C(=O)Cn1nnc(-c2ccc(F)cc2)n1)C1CCCC1`, the inhibition was 17.8% (inactive).
The value for `O=C(CN1CCSCC1)N/N=C/c1ccc(F)cc1` was 16.6% (inactive); that for `COc1ccc(NC(=O)c2cccc(NC(=O)c3ccco3)c2)c(OC)c1` was 15.1% (inactive); that for `CCOC(=O)CSc1nc2c(sc(=S)n2CCc2ccccc2)c(=O)n1Cc1ccco1` was 20.9% (inactive).
As for `COc1cccc2c(=O)n(CC(=O)N3CCCCCC3)ccc12`, the figure is 56.9% (active).
The value for `O=C(CCn1c(=O)[nH]c2ccccc2c1=O)NCCCN1CCN(c2cccc(Cl)c2)CC1` was 13.5% (inactive); that for `O=[n+]1c2c(n([O-])c3cc(Br)ccc31)CCC2` was 21% (inactive).
For the compound `Cc1cc(=O)oc2cc(OCC3CC(c4ccccc4Cl)=NO3)ccc12` (centres undefined), the inhibition was 50.8% (active).
The value for `CCC(=O)N1CCc2cc(S(=O)(=O)NC(C(=O)N3CCc4ccccc4C3)C(C)C)ccc21` (centres undefined) was 4.8% (inactive).
On to `CCOc1cc(C)c(Cl)cc1S(=O)(=O)n1nnc2ccccc21`, for which the inhibition was 66.1% (active).
For `OC(COCCC12CC3CC(CC(C3)C1)C2)CN1CCCCC1` (centres undefined), the inhibition was 35.1% (inactive).
The value for `Cc1cc(NC(=O)CN2CCC(O)(c3cccc(F)c3)CC2)no1` was 34.5% (inactive); that for `c1ccc(CCn2nnnc2CN2CCN(C3CCCC3)CC2)cc1` was -12% (inactive).
As for `Cc1cc(NC(=O)c2cnn3cccnc23)n(-c2ccccc2)n1`, the inhibition was 25% (inactive).
The value for `CCOC(=O)c1cc(C)sc1NC(=O)C1CCC1` was 54.6% (active); that for `CCCCC(CC)C(=O)Nc1ccc(Cl)cn1` (centres undefined) was 7.2% (inactive); that for `O=C(CCCN1C(=O)CCC1=O)Nc1ccc(Cl)c(C(F)(F)F)c1` was 11.2% (inactive).
Turning to `Cc1c(C(=O)Nc2ccccc2Cl)oc2ccc(S(=O)(=O)N3CCC4(CC3)OCCO4)cc12`, the inhibition is 7.5% (inactive).
The value for `CCC(=O)NC(Nc1cc(C)ccn1)(C(F)(F)F)C(F)(F)F` was 14.8% (inactive).
As for `COc1ccc2c(c1)CCc1c(C(=O)N3CCCC3)noc1-2`, the figure is 4.9% (inactive); as for `Cc1nc(SCC(=O)Nc2cc(C)on2)c2c3c(sc2n1)CCCC3`, 7% (inactive).
As for `CCOC(=O)N1CCN(C(c2cccnc2)c2ccc3cccnc3c2O)CC1` (centres undefined), the figure is 48% (inactive); as for `CCOC(=O)N1CCC(N(CCOC)C(=O)Nc2ccc(C)c(C)c2)CC1`, 8.4% (inactive).
For the compound `O=C(CCCC(=O)N(CC(=O)NC1CCCC1)Cc1ccccc1Cl)Nc1ccccn1`, the inhibition was 77.5% (active).
The value for `COc1ccc(CNC(=O)CCn2cccc2)cc1` was 35% (inactive).
With `Cc1oc(-c2ccccc2Cl)[n+]([O-])c1C`, the inhibition is 8.4% (inactive).
In the case of `O=C(Cn1nc(C(F)(F)F)c2c1CCC2)NCc1ccc(F)cc1`, the inhibition was 45.9% (inactive).
As for `CCOC(=O)C1C(=O)NC(N2CCN(c3ccccc3)CC2)=NC1c1ccco1` (centres undefined), the figure is 6.9% (inactive); as for `C=CCn1c(SCc2c(C)noc2C)nc2sc3c(c2c1=O)CCC(C)C3` (centres undefined), 29% (inactive); as for `CN1CCN(Cc2c(O)ccc3c2oc(=O)c2ccccc23)CC1`, -0.1% (inactive).
For `Cc1cc(C(=O)Nc2c(C)n(C)n(-c3ccccc3)c2=O)cs1`, the inhibition was -14% (inactive).
As for `CC(c1ccco1)N(C(=O)COc1ccccc1[N+](=O)[O-])c1ccccn1` (centres undefined), the figure is 40.5% (inactive); as for `N#Cc1nc(Cc2cccc3ccccc23)oc1NCc1ccc2c(c1)OCO2`, 48.7% (inactive).
The value for `CC1CCCC(NC(=O)CN2CCN(Cc3ccc(Cl)cc3)C2=O)C1C` (centres undefined) was 18.3% (inactive); that for `CCN(CC)c1ccc(/C=N/Nc2nc(C)cc(=O)[nH]2)cc1` was 7.4% (inactive); that for `Cc1ccc(S/C(=N\S(=O)(=O)c2ccc(Cl)cc2)c2ccccc2)cc1` was 24.1% (inactive).
As for `CC1CSc2nnc(CCc3ccccc3)n21` (centres undefined), the inhibition is 2.1% (inactive).
